In the library only some 12% were active in any assay of this set; here they are far more common.
HP1b binding inh: blocks HP1-beta chromodomain binding to methylated histone tails. P83916. AlphaScreen HP1-beta / biotin-H3K9me3 peptide binding. Potency, µM (highest dose often 114 µM), inactives show at the top dose activity change, negative = inhibition, most hits filed as inhibitors. 390,000 tested, 0.56% active; also: nearly all actives have a fitted effect of over 70% in size
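AlphaScreen: HP1-beta (50 nM) preformed 30 min with biotin-H3(1-18)K9me3 peptide (50 nM) in PBS pH 7.4, 0.01% Tween-20. Compound added for 30 min at RT, then streptavidin donor/nickel chelate acceptor beads (10 ug/mL) for 30 min.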
BAZ2B block: BAZ2B (human) inhibition; Q9UIF8; AlphaScreen BAZ2B-H3K14Ac peptide displacement; Potency, µM (top dose mostly 114 µM), for the others: at the top dose activity change, negative = inhibition, most hits filed as inhibitors; 360,000 tested, 4.4% active; also: % is scaled to controls: 0 for no effect and ±100 for the full control effect; nearly all actives have a fitted effect of over 60% in size
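AlphaScreen displacement: compounds (up to 110uM) incubated 30 min at room temperature with a preformed 50 nM BAZ2B/50 nM biotinylated H3K14Ac peptide complex in PBS pH 7.4 with Tween-20. Donor and acceptor beads at 10 ug/mL final added, 20 min light-protected before reading.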
PLK1 PBD block: blocks phosphopeptide binding to human PLK1 polo-box domain; P53350; Plk1 PBD binding of FITC phosphopeptide, fluorescence polarization; Potency, µM, for the others: max response, negative = inhibition, hits mostly inhibitors; 360,000 tested, 2.8% active; AID 720504; also: series mostly up to about 57 µM; % is scaled to controls: 0 for no effect and ±100 for the full control effect; nearly all actives have a fitted effect of over 65% in size
G9a block: inhibitors of human histone lysine methyltransferase G9a. Q96KQ7. G9a H3K9 monomethylation, AlphaScreen, 2 h. Potency, µM (highest dose often 102 µM), for inactives: top-dose activity, negative = inhibition, actives largely listed as inhibitors. 350,000 tested, 8.8% active. AID 504332; also: % is scaled to controls: 0 for no effect and ±100 for the full control effect; nearly all actives have a fitted effect of over 75% in size
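AlphaScreen read-out: biotin-H3K9 peptide (500 nM) methylation by 20 nM enzyme with 20 uM SAM, 2 h at room temperature after 15 min compound preincubation; anti-monomethyl H3K9 antibody plus donor/acceptor beads, 10 min dark.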
JMJD2A Tudor inh: inhibitors of human JMJD2A Tudor domain | AlphaScreen JMJD2A-Tudor / H3K4me3 peptide binding | 390,000 tested, 4.4% active | O75164 | Potency, µM (highest dose often 114 µM), without a hit: top-dose activity change, negative = inhibition, hits mostly inhibitors; also: % is scaled to controls: 0 for no effect and ±100 for the full control effect; nearly all actives have a fitted effect of over 50% in size
Sfp inh: blocks B. subtilis Sfp PPTase activity; Potency, µM, inactives show largest response in the series, negative = inhibition, hits mostly inhibitors; Biochemical Sfp PPTase activity, qHTS; 310,000 tested, 3.5% active; Q9F4F7;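 also: the enzyme is Sfp with the accession as filed and its product quenches rhodamine fluorescence; 0% = enzyme reaction without inhibitor and -100% = no enzyme wells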
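After 15 min at room temperature with compound, 15 nM Sfp received 5 uM rhodamine-CoA plus 12.5 uM BHQ-2-ybbR (50 mM Hepes pH 7.6, 10 mM MgCl2). Rate came from the fluorescence difference over 30 min, ex 525/em 598 nm.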
* hit, by the source's call; [ ] = remark or other dose. Calls follow the shape of the dose curve; as a rule, active = well fitted curve in the direction sought with a large enough effect; inconclusive = small, poorly fitted or top-dose-only effect, or another doubt; inactive = no such curve, though single readings can be large; an effect the other way counts as inactive or inconclusive. Potency is read from the fitted curve at half-maximal effect.

For O=C(COc1ccccc1F)Nc1ccc(S(=O)(=O)NCc2ccco2)cc1 the results were HP1b binding inh 1%, BAZ2B block -31%, PLK1 PBD block -4%, G9a block -12%, JMJD2A Tudor inh inconclusive and Sfp inh -4%.
Screening CCCn1nc(C(=O)Nc2cccc(S(=O)(=O)N3CCOCC3)c2)c2ccccc2c1=O returned PLK1 PBD block -2%.
CCCCCCNC(=O)O[C@H]1Cn2c(=O)ccc(=O)n2[C@@H]2CN(S(=O)(=O)c3ccc(C)cc3)C[C@]12O was read as PLK1 PBD block -22%.
`Cc1ccc(C(=O)NCC(=O)OCC(=O)NC(C)C2CC3CCC2C3)cc1` (stereo unspecified) gave HP1b binding inh 28%, BAZ2B block 16%, PLK1 PBD block -9%, G9a block 28µM* and JMJD2A Tudor inh -11%.
`CC1(C)C2CCC(CN=C(N)CSS(=O)(=O)O)C1C2` (stereo unspecified) gave PLK1 PBD block 4.7µM*.
Screening CC[C@H](C)[C@@H]1NC(=O)c2cc([N+](=O)[O-])cc(I)c2NCC[C@@H](C(N)=O)NC(=O)[C@H](CCCN=C(N)N)NC1=O returned HP1b binding inh 34%, BAZ2B block inconclusive, PLK1 PBD block 3%, G9a block 14µM*, JMJD2A Tudor inh -28% and Sfp inh 5%.
COc1cc(CN2CCCCC2)ccc1OCc1ccccc1 was read as HP1b binding inh inconclusive, BAZ2B block inconclusive, PLK1 PBD block -3%, JMJD2A Tudor inh 32µM* and Sfp inh -18%.
Screening Cn1c(SCCc2ccc([N+](=O)[O-])cc2)nccc1=O returned HP1b binding inh 11%, PLK1 PBD block 4% and JMJD2A Tudor inh -9%.
For CCN1CCN(CCCNC(=O)C2c3ccccc3C(=O)N(c3ccc(OC)cc3)C2c2ccc(OC)cc2)CC1 (stereo unspecified) the results were HP1b binding inh 22%, BAZ2B block -8%, PLK1 PBD block -2%, G9a block 2%, JMJD2A Tudor inh -17% and Sfp inh -4%.
For Cc1ccc2cc(CN(CCN3CCOCC3)Cc3nnnn3Cc3ccco3)c(=O)[nH]c2c1C the results were HP1b binding inh 38%, BAZ2B block 7%, PLK1 PBD block -6%, G9a block 56µM*, JMJD2A Tudor inh -7% and Sfp inh -25%.
COc1ccc(-c2nc(-c3ccccc3)oc2NC(C)C)cc1 was read as Sfp inh -22%.
For CCC(=O)Nc1sc2c(c1C#N)CC(C)(CC)OC2 (stereo unspecified) the results were HP1b binding inh -17%, BAZ2B block 0%[57.1 µM], PLK1 PBD block inconclusive, G9a block -16%[12.7 µM], JMJD2A Tudor inh 11% and Sfp inh 56µM*.
For CC1(C)CNC(=O)c2sc(NC(=O)c3ccccc3)nc2C1 the results were HP1b binding inh 13%, BAZ2B block -11%, PLK1 PBD block -24%, G9a block 8%, JMJD2A Tudor inh -16% and Sfp inh 14%.
Screening C[C@H](NC(=O)c1cccc([N+](=O)[O-])c1)C(=O)OCC(=O)c1ccccc1Br returned HP1b binding inh 17%, PLK1 PBD block -20% and JMJD2A Tudor inh -16%.
Screening Cc1cccc(-n2c(-c3ccco3)n[nH]c2=S)c1 returned HP1b binding inh -35%, BAZ2B block -5%, PLK1 PBD block -12%, G9a block 2µM*, JMJD2A Tudor inh 5.6µM* and Sfp inh -15%.
Cc1ccc(N(CCC#N)C(=O)COC(=O)C2CCN(S(=O)(=O)c3ccc(C)c(C)c3)CC2)cc1 was read as HP1b binding inh 34%, BAZ2B block -32%, PLK1 PBD block 7%, G9a block 45µM* and JMJD2A Tudor inh -3%.
Screening C=C1C(=O)C=C2CN(C(=O)c3ccccc3)[C@@](Cc3ccc(OC)cc3)(C(=O)OC)[C@@H]12 returned Sfp inh 4µM*.
For Cc1ccc(C=Nc2ccccc2C(N)=O)o1 the results were HP1b binding inh 29%, BAZ2B block 7%, PLK1 PBD block 2%, G9a block 33%[59 µM], JMJD2A Tudor inh -3% and Sfp inh -50%.

From PubChem BioAssay
